Unmarked numbers belong to inactive results. Active and inactive are the calls of the source. Cut-off read from the data, not from the text of the source: active = inhibition score above about 11; inactive = the rest.
Test: S. cerevisiae short- and long-term growth effects – BY4741, OD595, 24 h, dose response (AID 489042)
Details: stronger effect = higher value

For `Oc1cccc2nc3ccccc3nc12`, which inhibition score is on record?
The inhibition score was 21 (active).

Which inhibition score does the source give for `CNc1ccc2nc3ccccc3[n+](C)c2c1` here?
Its inhibition score is 0.

With `C=C1C(O)[C@@H]2O[C@]3(CC[C@H](/C=C/C(C)[C@@H]4CC(C)=CC5(O[C@H](C[C@@](C)(O)C(=O)O)CCC5O)O4)O3)CC[C@H]2O[C@@H]1C(O)CC(C)[C@H]1OC2(CCCCO2)CCC1C` (stereo not given in full) as the compound, how does the inhibition score read?
Its inhibition score is 21 (active).

For `C[C@]12CCC3C(CC[C@H]4C[C@H](O)CC[C@]34C)C1CCC2=O` (stereo not given in full), which inhibition score is on record?
The inhibition score was 0.

Which inhibition score does the source give for `Cn1c(O)c(C(=Nc2ccc(F)cc2)c2ccccc2Cl)c(=O)n(C)c1=O` here?
The inhibition score was 10.

With `C[C@]12CCC3C(CC[C@H]4C[C@H](O)CC[C@]34C)C1C[C@@H](CCCCl)[C@@H]2O` (stereo not given in full) as the compound, how does the inhibition score read?
Its inhibition score is 10.

With `O=c1[nH]c(O)c(C=Nc2ccc(F)c(Cl)c2)c(=O)[nH]1` as the compound, how does the inhibition score read?
The inhibition score was 0.

With `C[n+]1c2ccccc2nc2ccc(NCCO)cc21` as the compound, how does the inhibition score read?
Its inhibition score is 0.

Which inhibition score does the source give for `C[C@]12CCC3C(CC[C@H]4C[C@@H](O)CC[C@]34C)C1CC[C@@H]2OC(=O)[C@H](N)CCCCN` (stereo not given in full) here?
Its inhibition score is 0.

Which inhibition score does the source give for `C#C[C@]1(O)[C@H](O)CC2C3CC[C@H]4C[C@@H](O)CC[C@]4(C)C3CC[C@@]21C` (stereo not given in full) here?
The inhibition score was 0.

With `Cn1c(=O)[nH]c2nncnc2c1=O` as the compound, how does the inhibition score read?
Its inhibition score is 0.

Which inhibition score does the source give for `CC(=O)O[C@H]1CCC2C3CC[C@H]4[C@@H](O)[C@H](O)CC[C@]4(C)C3CC[C@@]21C` (stereo not given in full) here?
The inhibition score was 0.

Which inhibition score does the source give for `Nc1cc2nc3ccccc3nc2cc1N` here?
The inhibition score was 0.

Which inhibition score does the source give for `C[C@]12CCC3C(CC[C@H]4C[C@@H](O)CC[C@]34C)[C@H]1CC[C@H]2O` (stereo not given in full) here?
Its inhibition score is 0.

For `OCC[n+]1c2ccccc2nc2ccc(N3CCOCC3)cc21`, which inhibition score is on record?
The inhibition score was 0.

From PubChem BioAssay AID489042 (NMMLSC, 2010)
